What was measured:
Conditions in all cases: concentration: 1 μM, replicates: in singlicate; n = 1
[1] = tested on: NEK6
[2] = tested on: NEK7
[3] = tested on: NEK9
[4] = tested on: T1, NIK
T1 construct: gene MAP3K14

[5] = tested on: T2, NIM1
T2 construct: gene MGC42105

[6] = tested on: NLK
[7] = tested on: T3, OSR1
T3 construct: gene OXSR1

[8] = tested on: PAK1
[9] = tested on: PAK2
[10] = tested on: PAK3
[11] = tested on: PAK4
[12] = tested on: PAK6
[13] = tested on: PAK7
[14] = tested on: T4, PCTK1
T4 construct: gene CDK16

[15] = tested on: T5, PCTK2
T5 construct: gene CDK17

[16] = tested on: T6, PCTK3
T6 construct: gene CDK18

[17] = tested on: PDGFRA
[18] = tested on: PDGFRB
[19] = tested on: PDPK1
[20] = tested on: PFTAIRE2
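Also: KINOMEscan kinase panel screen.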

Row | SMILES | %Inh [1] [%] | %Inh [2] [%] | %Inh [3] [%] | %Inh [4] [%] | %Inh [5] [%] | %Inh [6] [%] | %Inh [7] [%] | %Inh [8] [%] | %Inh [9] [%] | %Inh [10] [%] | %Inh [11] [%] | %Inh [12] [%] | %Inh [13] [%] | %Inh [14] [%] | %Inh [15] [%] | %Inh [16] [%] | %Inh [17] [%] | %Inh [18] [%] | %Inh [19] [%] | %Inh [20] [%]
1 | NS(=O)(=O)c1cccc(-c2ccc3nccc(-c4cccc(S(N)(=O)=O)c4)c3c2)c1 [GW867253] | 0 | 0 | 0 | 32 | 0 | 0 | 0 | 7 | 53 | 0 | 0 | 0 | 6 | 0 | 0 | 0 | 0 | 1 | 0 | 19
2 | CC(C)Oc1ccc2c(-c3ccnc(Nc4ccc(N5CCN(C)CC5)cc4)n3)cnn2n1 [GW696155] | 99.8 | 92.6 | 92.9 | 21 | 75 | 47 | 87 | 83 | 53 | 28 | 47 | 56 | 44 | 99.3 | 93.5 | 60 | 55 | 97.2 | 27 | 34
3 | O=c1cc(N2CCOCC2)nc2n(Cc3cccc(F)c3)ccn12 [GSK2297430] | 0 | 0 | 7 | 7 | 0 | 0 | 1 | 18 | 9 | 79 | 0 | 0 | 0 | 5 | 0 | 27 | 0 | 12 | 32 | 7
4 | Cc1ccc(C(=O)NCC(N)=O)cc1-n1c(C)cc(OCc2ccc(F)cc2F)c(Br)c1=O | 4 | 12 | 4 | 0 | 0 | 14 | 0 | 16 | 14 | 37 | 13 | 12 | 5 | 0 | 2 | 22 | 0 | 9 | 15 | 10
5 | COc1ccc(COc2cc(-n3cnc4ccccc43)sc2C(N)=O)cc1 [GSK1024304] | 0 | 0 | 5 | 10 | 28 | 0 | 14 | 1 | 4 | 1 | 0 | 0 | 5 | 0 | 0 | 11 | 0 | 31 | 3 | 17
6 | Cc1cccc(-c2nc(Nc3ccc4ncsc4c3)c3ccccc3n2)n1 [GW867588] | 8 | 0 | 0 | 0 | 17 | 14 | 0 | 0 | 45 | 19 | 8 | 0 | 8 | 0 | 0 | 0 | 33 | 0 | 0 | 0
7 | CC(C)(C)n1cnc2c(N)ncnc21 [SKF-97359] | 0 | 0 | 0 | 33 | 17 | 2 | 0 | 0 | 0 | 0 | 21 | 0 | 6 | 0 | 0 | 0 | 0 | 0 | 0 | 8
8 | Cc1cccc(Cn2ccn3c(=O)cc(N4CCOCC4)nc23)c1 [GSK2297542] | 2 | 0 | 15 | 0 | 8 | 15 | 19 | 18 | 25 | 3 | 25 | 53 | 22 | 6 | 16 | 19 | 0 | 40 | 11 | 27
9 | O=C(NCCNc1ccnc(Nc2ccc(F)cc2)n1)c1cc2ccccc2s1 [GSK1379874] | 0 | 0 | 16 | 0 | 33 | 0 | 12 | 6 | 0 | 0 | 0 | 0 | 0 | 0 | 0 | 0 | 0 | 26 | 0 | 17
10 | O=C(NCCNc1ccnc(Nc2ccc(F)cc2)n1)Nc1ccccc1F [GSK1379880] | 0 | 0 | 11 | 9 | 14 | 28 | 20 | 2 | 0 | 0 | 0 | 0 | 0 | 0 | 16 | 14 | 0 | 70 | 7 | 21
11 | Cc1c(Cn2c(C)nn3c(=O)cc(N4CCOC(C)C4)nc23)cccc1C(F)(F)F (stereo not shown) [GSK2344444] | 0 | 1 | 14 | 12 | 3 | 0 | 23 | 0 | 0 | 20 | 0 | 0 | 0 | 6 | 0 | 8 | 0 | 18 | 8 | 16
12 | NS(=O)(=O)CCc1cccc(Nc2nccc(-c3c(-c4cccc(NC(=O)c5c(F)cccc5F)c4)nn4ccccc34)n2)c1 [GSK336735] | 8 | 11 | 57 | 4 | 15 | 84 | 10 | 26 | 12 | 36 | 0 | 16 | 4 | 10 | 0 | 23 | 90.1 | 100 | 1 | 25
13 | Fc1ccc(-c2ncn(CCCN3CCOCC3)c2-c2cccnc2)cc1 [SB-211743] | 0 | 0 | 0 | 41 | 0 | 3 | 0 | 15 | 23 | 0 | 7 | 0 | 0 | 0 | 0 | 0 | 0 | 0 | 1 | 0
14 | C[C@@H](Oc1cc(-n2cnc3ccc(NC(=O)NC(C)(C)C)cc32)sc1C(N)=O)c1ccccc1Cl [GSK346294] | 0 | 4 | 16 | 21 | 19 | 19 | 18 | 15 | 14 | 15 | 0 | 2 | 29 | 0 | 9 | 14 | 4 | 22 | 0 | 11
15 | COc1ccc(S(=O)(=O)NC2CCN(c3cc(C)nc(Nc4cccc(C#N)c4)n3)CC2)cc1.O=C(O)C(F)(F)F [GSK1653539] | 0 | 0 | 0 | 5 | 0 | 50 | 0 | 3 | 0 | 0 | 0 | 0 | 30 | 0 | 0 | 0 | 0 | 12 | 0 | 3
16 | CCc1ccnc(/C=C/c2n[nH]c3cc(Sc4ccccc4C(=O)NC)ccc23)c1 | 0 | 0 | 0 | 0 | 0 | 0 | 0 | 0 | 0 | 0 | 3 | 0 | 0 | 10 | 0 | 2 | 99.8 | 100 | 0 | 0
17 | CN(C1=C(c2ccccc2)C(=O)NC1=O)c1ccccc1 [SB-334860] | 15 | 0 | 17 | 0 | 34 | 35 | 4 | 0 | 0 | 0 | 5 | 0 | 18 | 5 | 8 | 11 | 0 | 19 | 5 | 27
18 | COc1cc2c(cc1OC[C@@H](O)CO)ncc1c3ccc(C#N)cc3[nH]c21 | 0 | 0 | 0 | 60 | 30 | 0 | 0 | 0 | 0 | 0 | 0 | 0 | 11 | 0 | 0 | 0 | 99.2 | 91.4 | 8 | 6
19 | COc1cc(Nc2nccc(N3CCC(NC(=O)c4cccc(NC(C)=O)c4)C3)n2)cc(OC)c1OC (stereo not shown) [GSK1379754] | 37 | 68 | 49 | 23 | 5 | 0 | 6 | 20 | 20 | 26 | 0 | 0 | 0 | 4 | 0 | 20 | 0 | 54 | 30 | 18
20 | CCc1nc(-c2cccc(C)c2)c(-c2ccnc(NCc3ccccc3)c2)s1 | 0 | 0 | 0 | 0 | 0 | 21 | 0 | 30 | 27 | 22 | 22 | 11 | 0 | 0 | 13 | 0 | 30 | 39 | 3 | 7
